NALP1 inh: NALP1 inflammasome inhibitors in reconstituted yeast, colorimetric, S. cerevisiae, triplicate retest; inhibition, % at 10 µM; 280,000 tested, 0.61% active; S. cerevisiae NALP1/ASC/caspase-1 growth, X-gal OD620, 72 h; AID 2071, 2009; in the data active = inhibition mostly above about 24%, no sharp cut-off; inactive = mostly below about 32%
TIM10 inh: growth inhibitors of isogenic TIM10 control yeast, primary screen, counter-screen for tim10-1 yeast inhibitor project, luminescence, uHTS; S. cerevisiae TIM10 strain growth, BacTiter-Glo luminescence, 24 h; AID 463195, 2010; 330,000 tested, 1.4% active; inhibition, % at 10 µM;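 active = inhibition of 40% or more at the single tested concentration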;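 note: wild-type TIM10 isogenic control strain grown at permissive 25 °C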
SKKanGAS inh: S. pyogenes SKKanGAS growth inhibitors in kanamycin, primary screen, streptokinase expression inhibitor project, SKKanGAS strain, BacTiter-Glo luminescence; 6 h; 300,000 tested, 1.3% active; inhibition, % at 7.5 µM;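 active = mean replicate score, as percent of positive control median, at least 50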;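 note: strain carries kanamycin resistance gene driven by streptokinase promoter and grows in 40 µg/ml kanamycin; loss of luminescence reflects streptokinase promoter inhibition or plain growth inhibition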
NALP3 yeast inh: NALP3 inflammasome inhibitors in reconstituted yeast, primary screen, luminescence, uHTS; Yeast reconstituted NLRP3/ASC/caspase-1, beta-gal luminescence, 24 h; 330,000 tested, 0.39% active; inhibition, % at 10 µM;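 active = inhibition of 50% or more; inactive = inhibition below 50%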
tim10-1 inh: growth inhibitors of tim10-1 mutant yeast, primary screen, luminescence, uHTS | S. cerevisiae tim10-1 ts strain growth, BacTiter-Glo, 24 h | inhibition, % at 20 µM | 330,000 tested, 2.2% active | AID 463190, 2010;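 active = inhibition of at least 40%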;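 note: mutant grown at 25 °C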
tim23-1 inh: growth inhibitors of tim23-1 mutant yeast, primary screen, luminescence, uHTS; S. cerevisiae tim23-1 growth, BacTiter-Glo luminescence, 24 h; inhibition, % at 20 µM; 330,000 tested, 1.3% active;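 active = growth inhibition of the mutant yeast at or above 50%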;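 note: temperature-sensitive mutant grown at 25 °C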
TIM10 conf: growth inhibitors of wild-type TIM10 yeast, confirmation, counter-screen for tim10-1 synthetic lethality project, single concentration, luminescence, S. cerevisiae; AID 463215, 2010; S. cerevisiae tim10 strain growth, BacTiter-Glo luminescence, 24 h; 4,600 tested, 63% active; shares compounds with TIM10 inh; inhibition, % at 10 µM;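 active = inhibition of yeast growth at or above a set limit in either of two replicates at 10 µM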; note: this counterscreen used the strain with wild-type TIM10
Of the large screens only hits and unclear results are named; the others gave an inactive call (follow-up assays come after a bar, where shown). Hits are enriched below; roughly 4.9% of the tested compounds scored in any of these assays.

COc1ccc(NC(=O)CN(C)CC(=O)N2CCCCCC2)cc1	none (no result: NALP1 inh, SKKanGAS inh)
CCOc1ccc(-c2[nH]ncc2Oc2ccccc2OC)c(O)c1	none
Cc1cccc(/C=N/n2c(C3CCCCC3)n[nH]c2=S)c1	TIM10 inh 40 | TIM10 conf 49
CCOC(=O)C1CCCN(C(=O)c2ccc3[nH]c4c(c3c2)CC(C)CC4)C1 (configuration not stated)	TIM10 inh 73 (no result: NALP1 inh, SKKanGAS inh) | TIM10 conf inactive
COCCNC(=O)c1cc2cc3ccc(OC)cc3nc2o1	none
Cc1ccc(Cc2cnc(NC(=O)c3ccco3)s2)cc1	none | TIM10 conf 40
COc1cccc(NC(=O)Nc2nnc(N3C(C)CCCC3C)s2)c1 (configuration not stated)	none
S=C(NCc1cccs1)Nc1cc(Cl)cc(Cl)c1	TIM10 inh 47.1, SKKanGAS inh 65.8 | TIM10 conf 55.6
CC(=O)c1cccc(NC(=O)C(C)OC(=O)c2ccc(-n3cnnn3)cc2)c1 (configuration not stated)	none (no result: NALP1 inh, SKKanGAS inh)
O=C(Nc1ccc(F)c(Cl)c1)c1ccc2c(=O)n3c(nc2c1)CCCCC3	TIM10 inh 60 | TIM10 conf 46
O=C(COC(=O)c1ccc([N+](=O)[O-])o1)NCc1ccc(F)cc1	none (no result: NALP1 inh, SKKanGAS inh)
CC(C)COP(=O)(c1ccc(N(C)C)cc1)C(O)c1ccc(Br)cc1 (configuration not stated)	TIM10 inh 42.3 | TIM10 conf 34.6
CCN(CC)C(=O)C1c2ccccc2Oc2ccccc21	none
Cn1c(N)c(S(=O)(=O)N2CCCC2)c(=O)n(C)c1=O	none
O=C(Nc1ccccn1)c1ccc2c(=O)n3c(nc2c1)CCCCC3	TIM10 inh 51 (no result: NALP1 inh, SKKanGAS inh) | TIM10 conf 35
Nc1nnc(-c2ccc(F)cc2)s1	none
Cc1cc(NC(=O)CON=C(N)CC(=O)Nc2ccccc2Cl)ccc1Br	none (no result: NALP1 inh, SKKanGAS inh)
CCNc1nc(N)c(C(=O)c2ccc(Cl)s2)s1	TIM10 inh 44.3 | TIM10 conf 41.0
C=CCn1c(N)c(C(=O)Nc2ccc(C)c(C)c2)c2nc3ccccc3nc21	none
CCOC(=O)C1CCCN(C(=O)C2CCN(S(=O)(=O)c3ccc4ccccc4c3)CC2)C1 (configuration not stated)	none
NNc1nnc2c3cc(F)ccc3n(CCc3ccccc3)c2n1	none
CCN(CC)c1ccc(/C=N/NC(=S)NCc2ccccc2)c(O)c1	TIM10 inh 40.9, SKKanGAS inh 64.4 | TIM10 conf inactive
CC(=O)Nc1ccc(NC(=O)C(C)OC(=O)/C=C/c2cnc3ccccc3n2)cc1 (configuration not stated)	none (no result: NALP1 inh)
O=[N+]([O-])c1ccc2[nH]ncc2c1	none
CC(CC(=O)Nc1ccc(Cl)c([N+](=O)[O-])c1)c1ccccc1 (configuration not stated)	TIM10 inh 42 | TIM10 conf inactive
O=C(COc1cccc2ccccc12)Nc1nc2ccccc2[nH]1	TIM10 inh 41.2 (no result: SKKanGAS inh) | TIM10 conf inactive
CC(=O)c1ccc2c(c1)Nc1ccccc1S2	TIM10 inh 88 | TIM10 conf inactive
Cc1cccc(Cn2c(=O)c3c(nc4n3CCCN4Cc3ccccc3)n(C)c2=O)c1	TIM10 inh 55.4 | TIM10 conf inactive
Cc1ccc(NC(=S)N/N=C2/CCCCc3ccccc32)cc1	TIM10 inh 45.0 (no result: NALP1 inh) | TIM10 conf 38.0
C=CCn1c(SCc2ccc3nonc3c2)nnc1-c1cccs1	TIM10 inh 47.7 | TIM10 conf 25.6
Cc1cc(NC(=O)c2cccc(Oc3ccccc3)c2)n[nH]1	TIM10 inh 61.0 | TIM10 conf 66.0
COC(=O)CNC(=O)CSc1nc2sc(-c3ccccc3)cc2c(=O)n1-c1ccccc1	TIM10 inh 45.3 (no result: NALP1 inh) | TIM10 conf 38.0
O=C(C(=O)N1CCN(c2ccc([N+](=O)[O-])cc2)CC1)c1cn(CC(=O)N2CCOCC2)c2ccccc12	none
COc1cccc(-c2nnc3sc(-c4ccc(C)cc4)nn23)c1	none
O=C(Nc1ccc(C(O)(C(F)(F)F)C(F)(F)F)cc1)c1ccc(Cl)c([N+](=O)[O-])c1	TIM10 inh 58.6 | TIM10 conf inactive
CC1CCCC(C)N1C(=C(Cl)Cl)C(=C1SCCS1)[N+](=O)[O-] (configuration not stated)	none
S=c1nc(SCc2ccccc2)[nH]c2ccccc12	TIM10 inh 49, SKKanGAS inh 76 | TIM10 conf 40
Cc1ccc(NC(=O)COC(=O)CCc2c(C)nc3ncnn3c2C)cc1	none (no result: NALP1 inh, SKKanGAS inh)
O=[N+]([O-])c1cc(Br)c2nsnc2c1N1CCOCC1	none
COc1ccc2nc(NC(=O)C3CCN(S(=O)(=O)c4cccc5nsnc45)CC3)sc2c1	TIM10 inh 40.2 (no result: SKKanGAS inh) | TIM10 conf inactive
Cc1ccc(NC(=O)CC2S/C(=N/N=C/c3c[nH]c4ccccc34)NC2=O)cc1 (configuration not stated)	none
CC(C)CC(NC(N)=O)C(=O)Nc1ccc(Cl)c(Cl)c1 (configuration not stated)	none
CCOC(=O)c1ccc(N(CC(=O)NC2CCCCC2)C(=O)CNC(=O)c2ccco2)cc1	none
O=C(Nc1cccc(C(=O)Nc2cccc(Br)c2)c1)c1ccccc1	none
COc1ccc2[nH]cc(/C=C/c3cc[n+](C)cc3)c2c1	none
COc1ccc2[nH]c(C)c(CCNC(=S)Nc3ccc(C)cc3)c2c1	TIM10 inh 40.4 | TIM10 conf inactive
COc1ccc(C)cc1NC(=O)C1CCN(S(=O)(=O)c2cccs2)CC1	none
CCOc1ccccc1/C=N/n1c(C2CCCCC2)n[nH]c1=S	TIM10 inh 43 | TIM10 conf 50
Cc1ccc(O)c(-c2cc(-c3ccccc3F)[nH]n2)c1	TIM10 inh 48.1 | TIM10 conf 43.0
COc1ccccc1C(=O)Oc1ccccc1C(=O)Nc1ccccc1	TIM10 inh 41 | TIM10 conf inactive
COc1ccc(NC(=O)c2ccccc2C)cc1	TIM10 inh 85 | TIM10 conf inactive
Cc1ccc(Nc2nc(-c3sc(C)nc3C)cs2)cc1	TIM10 inh 46 | TIM10 conf 49
CC1(C)N=C(N)N=C(N)N1c1ccc(F)cc1F	none
CCN(c1ccccc1)S(=O)(=O)c1cc(C(=O)OC2CCOC2=O)ccc1C (configuration not stated)	none (no result: NALP1 inh, SKKanGAS inh)
O=C(CNS(=O)(=O)c1ccccc1)OCC(=O)c1c[nH]c2ccccc12	none (no result: NALP1 inh, SKKanGAS inh)
CCOC(=O)C1=C(C)N(C)C(=S)NC1c1cccc(Cl)c1Cl (configuration not stated)	TIM10 inh 48.0 | TIM10 conf inactive

Screening results (PubChem BioAssay)
